The sample as a whole holds a higher share of hits than the screen did.
Methyltransferases: Primary Screen for Target Class Profiling of Small Molecule Inhibitors of Methyltransferases | purified enzyme, MTase-Glo SAH luminescence; stronger effect = lower value | 25,000 tested, 3.9% active | calls only at 40 µM; call rule not given here
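Each enzyme was assayed with SAM and its substrate. SAH formation detected by MTase-Glo luminescence; single-point 40 uM screen[…].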
Of the large screens only hits and unclear results are named; the others gave an inactive call; ! = not confirmed by another sample.

COc1cc(C2Oc3c(OC)cc(CCCO)cc3C2CO)ccc1O[C@H]1O[C@H](C)[C@@H](O)[C@H](O)[C@@H]1O (some centres not stated)	none
CC(C)Cn1c(=O)c2ccccc2n2c(CCC(=O)NC3CC3)nnc12	none
C=C1C(=O)O[C@@H]2C=C(COC(C)=O)CC/C=C(\CO)CC[C@@H]12	Methyltransferases active
COC(=O)C1=CO[C@@H](O[C@@H]2O[C@H](COC(=O)/C=C/c3cc(OC)c(O)c(OC)c3)[C@@H](O)[C@H](O)[C@H]2O)[C@@H]2C(CO)=CC[C@H]12	Methyltransferases active
Nc1nc2c(cnn2CCc2ccccc2)c2nc(-c3ccco3)nn12	Methyltransferases active
N[C@@H](Cc1cc(I)c(Oc2ccc(O)c(I)c2)c(I)c1)C(=O)O	Methyltransferases active!
O=C(CCn1ccc2cc(S(=O)(=O)N3CCCC3)ccc21)NCc1cccs1	none
CC1(C(=O)NC2CCCCCC2)Cn2c(cc3occc32)C(=O)N1CCc1ccccc1 (configuration not stated)	none
Cc1ccc(NC(=O)c2sc(=S)n3c2[nH]c(=O)c2cc(Cl)ccc23)c(C)c1	none
Cc1cc(N2CCOCC2)ccc1Nc1nc(NC2CCCCC2)c2[nH]cnc2n1	Methyltransferases active
O=C(NCCc1ccc(Cl)cc1)C1CCc2nnc(CN[S+](=O)([O-])c3ccccc3Cl)n21 (configuration not stated)	none
O=C(NCc1ccccc1)c1ccc2c(=O)nc3c(-c4ccc(F)cc4)n[nH]n3c2c1	none
O=C(NCc1ccc2c(c1)OCO2)c1sc(=S)n2c1[nH]c(=O)c1cc3c(cc12)OCO3	none
Cc1c(-c2ccc3c(c2)OCO3)oc2ccc(C(O)C(C)O)cc12 (configuration not stated)	none
Cc1ccc(C(=O)CSc2nnc3n(CC(C)C)c(=O)c4ccc(C(=O)NC(C)C)cc4n23)c(C)c1	none
COCCCNC(=O)CCc1nnc2n(Cc3ccc(C)cc3)c(=O)c3ccccc3n12	none
CN1CCN(CCNC(=O)CCn2ccc3cc(S(=O)(=O)N4CCCCC4)ccc32)CC1	none
CN1C(=O)c2cc(C(=O)NCc3cccc(F)c3)nn2CC1(C)C(=O)NCc1ccc(F)cc1 (configuration not stated)	none
C=C1CC[C@H]2C(=C)CC[C@H]3C(=C)C(=O)O[C@@H]3[C@@H]12	none
CCC1c2ccc(C)n2CCN1C(=O)Nc1cccc2c1CCCC2 (configuration not stated)	none
CCCn1c(=O)c2ccc(C(=O)NC(C)C)cc2n2c(=O)n(CC(=O)Nc3cc(F)ccc3F)nc12	none
CCOC(=O)C1CCN(S(=O)(=O)c2cc3[nH]c(=O)[nH]c3cc2C)CC1	none
O=c1cc(N2CCOCC2)oc2c(NCC3CCOCC3)nccc12	none
c1cc(NC2CCNCC2)nc(-c2cnc3ccccn23)c1	Methyltransferases active
CCCNC(=O)CCn1ccc2cc(S(=O)(=O)N3CCCC3)ccc21	none
COc1ccc2cc3n(c2c1)CC(C)(C(=O)NC1CCCCC1)N(Cc1ccccn1)C3=O (configuration not stated)	none
CC(C)(C)Sc1c(CC(C)(C)C(=O)O)n(Cc2ccc(Cl)cc2)c2ccc(OCc3ccc4ccccc4n3)cc12	Methyltransferases active
O=C(NCc1ccccn1)c1ccc2c(=O)nc3c(-c4cccc(F)c4)n[nH]n3c2c1	none
CNCCC(c1cccs1)c1ccc(O)c2ccccc12 (configuration not stated)	Methyltransferases active
O=C(/C=C/c1ccc(O)c(O)c1)OCc1ccccc1O[C@@H]1O[C@H](CO)[C@@H](O)[C@H](O)[C@H]1O	none
Cc1ccc(C(=O)Cn2nc3n(CCC(C)C)c(=O)c4ccc(C(=O)NC(C)C)cc4n3c2=O)c(C)c1	none
CC(NS(=O)(=O)c1ccc2[nH]c(=O)[nH]c2c1)c1ccccc1 (configuration not stated)	none
COc1ccc(NC(=O)Cn2nc3n(Cc4ccc(C)cc4)c(=O)c4ccccc4n3c2=O)cc1OC	none
COc1ccc(OC)c(S(=O)(=O)N2CCCC(Cn3c(C)cnc3C3CC3)C2)c1 (configuration not stated)	none
CCOc1ccc(CN2C(=O)c3cc4ccccc4n3CC2(C)C(=O)NCCC(C)C)cc1 (configuration not stated)	none
COC(=O)C1(C)CCC2(C(=O)O)CCC3(C)C(=CCC4C5(C)CC(O)C(OC6OCC(O)C(O)C6O)C(C)(CO)C5CCC43C)C2C1 (configuration not stated)	none
CC1(C(=O)NC2CCCCC2)Cn2c(cc3occc32)C(=O)N1Cc1cccnc1 (configuration not stated)	none
C=CC(=O)Nc1ccc2ncnc(Nc3cccc(Br)c3)c2c1	Methyltransferases active
COc1cccc(CN2C(=O)c3cc4ccccc4n3CC2(C)C(=O)NC2CCCCCC2)c1 (configuration not stated)	none
CC1CCC2(C(=O)OC3OC(CO)C(O)C(O)C3O)CCC3(C)C(=CCC4C5(C)CCC(O)C(C)(CO)C5CCC43C)C2C1(C)O (configuration not stated)	none
CCN1C(=O)c2cc(C(=O)NCc3ccc(F)cc3)nn2CC1(C)C(=O)NC1CCCC1 (configuration not stated)	none
O=C(O)Cc1nn(Cc2nc3cc(C(F)(F)F)ccc3s2)c(=O)c2nccnc12	none
Cc1c(O)cc(O)c2c(=O)c(O)c(-c3ccc(O)c(O)c3)oc12	Methyltransferases active
COc1ccccc1NC(=O)c1sc(=S)n2c1[nH]c(=O)c1ccc(Cl)cc12	none
Cc1cccc(CNC(=O)C2(C)Cn3cnc(C(=O)NCc4ccc(OC(C)C)cc4)c3C(=O)N2C2CC2)c1 (configuration not stated)	none

Assay outcomes deposited in PubChem BioAssay by National Center for Advancing Translational Sciences (NCATS).
